According to PubChem BioAssay (NCATS):
Records with an inconclusive call do not appear. Values without a mark were called inactive. The call rests on the fitted dose curve; in most records, active means well fitted inhibition curve with a large enough effect; inconclusive means small, poorly fitted or top-dose-only effect; inactive means flat fitted curve, though single readings scatter.

Biological target: Calcium and integrin-binding protein 1 (Homo sapiens) (UniProt Q99828)
Experiment: Primary qHTS for Identification of Calcium Integrin Binding Protein 1 (CIB1) Competitor (AID 1508620); further: top concentration of the series differs between compounds
Conditions: CIB1-GST / FITC-alphaIIb peptide fluorescence polarization; series mostly up to 114 µM; activity change, negative = inhibition: at the top concentration
Method in brief: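 Fluorescence polarization competition: GST-tagged CIB1 (1 uM final) preincubated with compound 15 min at room temperature, then FITC-labelled alphaIIb peptide (100 nM final) added. After 15 min at room temperature, polarization read at Ex 480/Em 540.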
On the % scale 0 is the no-effect control and ±100 the full control effect.

Sequence of Calcium and integrin-binding protein 1 (Homo sapiens) (Q99828 whole entry, looked up): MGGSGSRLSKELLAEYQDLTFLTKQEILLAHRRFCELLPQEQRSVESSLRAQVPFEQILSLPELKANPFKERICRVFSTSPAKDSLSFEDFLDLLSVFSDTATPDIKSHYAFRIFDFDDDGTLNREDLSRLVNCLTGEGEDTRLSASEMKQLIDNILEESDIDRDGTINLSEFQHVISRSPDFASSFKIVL

Compound | activity change, negative = inhibition
Cc1cn2c(n1)Cc1ccc(Cl)cc1C(c1ccc(N)cc1)=N2 | -6.32%
COC(CCc1ccc(O)cc1)CC(=O)CCc1ccc(O)cc1 (stereo not drawn) | 6.23% [at 57.7 µM]
O=C(NCc1cccs1)c1cc2nc(-c3ccco3)cc(C(F)(F)Cl)n2n1 | -12.1%
O=C(Nc1ccccc1Br)NC1CCN(c2ccc(C(F)(F)F)cn2)C1 (stereo not drawn) | 1.17%
COC1C(OC(=O)/C=C/C=C/C=C/C=C/C(=O)O)CCC2(CO2)C1C1(C)OC1CC=C(C)C (stereo not drawn) | -0.657% [at 57.7 µM]
N#Cc1cc(CN2CCC(Nc3ncnc4sc(Cl)cc34)CC2)ccc1F | -0.0599%
C=CCC1=C[C@]2(OC)[C@H](C)[C@@H](c3ccc4c(c3)OCO4)O[C@]2(OC)CC1=O | -7.86% [at 57.7 µM]
C=C1C(=O)O[C@@H]2/C=C(\C)CC/C=C(/C=O)[C@H](OC)[C@@H](OC(=O)C(C)C)[C@@H]12 | -4.26% [at 57.7 µM]
Cc1nnc(-c2ccc(-c3ccc(C(=O)Nc4ccc(O)c(N5CCN(C)CC5)c4)cc3)c(C)c2)o1 | -1.68%
C/C=C(\C)C(=O)OC1C(C)C2(O)C(C=C(CO)CC3(O)C(=O)C(C)=CC32)C2C(C)(C)C12OC(C)=O (stereo not drawn) | 2.32% [at 57.7 µM]
C=C(C)Cn1c(SCC(=O)c2cccs2)nc2sc3c(c2c1=O)CCCC3 | 2.06%
CN1CCN(Cc2ccc(NC(=O)Cc3ccc(Oc4cc(NC(=O)C5CC5)ncn4)cc3)cc2C(F)(F)F)CC1 | -6.8%
C=C[C@@]12COC(=O)C(=C)[C@@H]1[C@@H](O)[C@H](C(=C)C(=O)OC)[C@@H](O)C2 | -2.36% [at 57.7 µM]
CC(C)=C1C[C@@]2(C)C(=CC1=O)CC[C@@H](OC(=O)/C(C)=C/CO)[C@@H]2C | -1.23% [at 57.7 µM]
C/C=C/C=C/C=C/C(=O)O[C@@H]1C=C2COC(=O)[C@]2(O)[C@@]2(C)CCCC(C)(C)[C@H]12 | -5.63% [at 57.7 µM]
CC(C)(C)c1ccc2c(c1)CC[C@H]2NC(=O)Nc1cccc2[nH]ncc12 | 3.67%
CC(=O)OC/C(=C/C(=O)O)CC[C@@H]1C(C=O)=CC[C@@H]2C(C)(C)CCC[C@@]12C | -2.47% [at 57.7 µM]
Cc1c(Cl)cccc1S(=O)(=O)Nc1nc(NCCc2ccccc2)nc2c1CN(Cc1ccccc1)CC2 | 5.15%
Cc1ccc(-c2cn3c4c(sc3n2)CCCC4)cc1 | 5.63%

Compound | activity change, negative = inhibition
O=S(=O)(NCc1cccc2ccccc12)c1cc(Cl)c(Oc2cccc(N3CCNCC3)c2)s1 | 0.874%
C/C=C(/C)C(=O)O[C@@H]1C[C@@H](OC(=O)CC(C)C)C2(C)C3C(=O)C=C(C)C2C3C1(C)C (stereo partly drawn) | 2.9% [at 57.7 µM]
CC[C@H]1OC(=O)[C@H](C)[C@@H](O[C@H]2C[C@@](C)(OC)[C@@H](O)[C@H](C)O2)[C@H](C)[C@@H](O[C@H]2O[C@H](C)C[C@H](N(C)C)[C@H]2O)[C@](C)(O)C[C@@H](C)C(=O)[C@H](C)[C@@H](O)[C@]1(C)O | 2.11% [at 57.7 µM]
Cc1ccc(NC(=O)c2ccc(CN3CCNCC3)cc2)cc1Nc1nccc(-c2cccnc2)n1 | -6.06%
COC1C(O)C(OC2CCC3(C)C(CCC45CCC6C7(COC(=O)C7)OC4(O)C6(C)CCC35)C2)OC(C)C1OC1OC(CO)C(OC2OC(CO)C(O)C(O)C2O)C(O)C1O (stereo not drawn) | 1.46% [at 30.2 µM]
COc1ccc2c(c1O[C@H]1CCNC1)CCC2 | 0.0579%
CC/C=C\CC1C(=O)C=CC1(CCCCC1CCC(=O)O1)OC(C)=O (stereo not drawn) | -4.57% [at 57.7 µM]
CO[C@H]1C[C@@H]2CC[C@@H](C)[C@@](O)(O2)C(=O)C(=O)N2CCCC[C@H]2C(=O)O[C@H]([C@@H](C)C[C@@H]2CC[C@@H](O)[C@H](OC)C2)CC(=O)[C@H](C)/C=C(\C)[C@@H](O)[C@@H](OC)C(=O)[C@H](C)C[C@H](C)/C=C/C=C/C=C/1C | -16.7%
OC1CCC(Nc2nc(-c3ccccc3)nc3[nH]ccc23)CC1 (stereo not drawn) | -3.59%
C=C(C(=O)OC)[C@@H]1CC=C2C=CC(=O)[C@H](C)[C@@]2(C)C1 | -0.898%
Nc1ncnc2c1c(-c1ccc(Cl)cc1)nn2-c1cccc(-c2cnnn2Cc2cccc(-c3ccccc3)c2)c1 | -1.86%
CC(=O)NCc1cccc(OC[C@@H](O)CNCCc2ccc(NS(=O)(=O)c3ccccc3)cc2)c1 | 2.83%
Cc1ccc(F)cc1S(=O)(=O)N[C@@H]1CCN(Cc2ccc(OC(C)C)cc2)C1 | 0.597%
COC1CC(O[C@H]2CC[C@]3(C)C4CC[C@@]5(C)C(=O)[C@]4(CC[C@@H]3C2)CC[C@@H]5C2=CC(=O)OC2)OC(C)C1OC1OC(COC2OC(CO)C(O)C(O)C2O)C(O)C(O)C1O (stereo partly drawn) | 2.29% [at 30.2 µM]
CC(=O)O[C@@]12CO[C@@H]1C[C@H](O)[C@@]1(C)C(=O)[C@H](O)C3=C(C)[C@@H](OC(=O)[C@H](O)[C@@H](NC(=O)OC(C)(C)C)c4ccccc4)C[C@@](O)([C@@H](OC(=O)c4ccccc4)C12)C3(C)C (stereo partly drawn) | -4.45% [at 57.7 µM]
CNC(=O)c1cc(Oc2ccc(NC(=O)c3cccc(C(F)(F)F)c3)cc2)ccn1 | 4.8%
CC(O)C(C)n1ncn(-c2ccc(N3CCN(c4ccc(OCC5COC(Cn6cncn6)(c6ccc(Cl)cc6Cl)O5)cc4)CC3)cc2)c1=O (stereo not drawn) | 0.181%
CCCc1cc2c(N3CCN(C4=NCC(C)(C)S4)CC3)ncnc2s1 | 0.37%
COc1ccc(S(=O)(=O)Nc2c(C)cc(C)cc2C)cc1 | 1.64%
